The values that follow come from PubChem BioAssay AID588726 (The Scripps Research Institute Molecular Screening Center, 2011).

What is called inhibition is the drop in the measured response relative to a control, in per cent.

The campaign covered roughly 360,000 compounds. About 8,200 (2.3%) were called active. Many of the other results were omitted from the sample, so actives are more common in it than they were. Values without a mark were called inactive. Rule as the data show it: active = inhibition above about 27%; inactive = the rest.

In this experiment the target is Fructose-bisphosphate aldolase (Mycobacterium tuberculosis (strain ATCC 25618 / H37Rv)) (UniProt P9WQA3). Briefly: M. tuberculosis aldolase activity blockers – biochemical, fluorescence, strain H37Rv, primary screen (AID 588726).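 Also: 0% = vehicle and 100% = reference inhibitor.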 Particulars: purified M. tuberculosis FBA, fluorescence read-out, at 1 µM, active compounds read high.
Sequence of Fructose-bisphosphate aldolase (Mycobacterium tuberculosis (strain ATCC 25618 / H37Rv)) (P9WQA3 whole entry, looked up): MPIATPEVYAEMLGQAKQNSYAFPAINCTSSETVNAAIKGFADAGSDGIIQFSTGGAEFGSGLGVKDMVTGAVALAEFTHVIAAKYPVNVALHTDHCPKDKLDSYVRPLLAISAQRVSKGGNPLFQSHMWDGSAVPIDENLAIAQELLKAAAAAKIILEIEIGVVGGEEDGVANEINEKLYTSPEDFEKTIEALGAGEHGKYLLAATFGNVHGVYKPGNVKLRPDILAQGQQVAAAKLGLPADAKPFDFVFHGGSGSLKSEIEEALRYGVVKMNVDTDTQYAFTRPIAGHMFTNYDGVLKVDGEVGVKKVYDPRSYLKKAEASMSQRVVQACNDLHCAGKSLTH
On to `Cc1nc(SC(C)C)[nH]c(=O)c1Cc1ccccc1`, for which the inhibition was 0.91%.
The result for `Cn1c(C(=O)NCCN2CCc3ccccc3C2)cc2c(=O)[nH]c3ccccc3c21` reads 5.1%; that for `O=C(Nc1cccc2ccccc12)N1CCC2(CC1)OCCO2`, 44.6% (active); that for `CC(C)c1ccc(S(=O)(=O)N2CCN(C(=O)c3ccc(N4CCCC4)c([N+](=O)[O-])c3)CC2)cc1`, -2.26%.
Consider `O=c1[nH]c(=O)n(Cc2ccco2)c2c1C(C(F)(F)F)(C(F)(F)F)N=C(c1ccco1)N2`, for which the inhibition was 1.76%.
For `O=C(OCC(=O)N1CCCC1=O)c1cc(S(=O)(=O)N2CCOCC2)ccc1Cl` the value was -0.38%; for `CC(C)(C)Nc1c(-c2cccs2)nc2ccccn12`, 76.1% (active).
For the compound `CCCCNC(=O)c1onc(CSc2cccc(OC)c2)c1C(=O)O`, the inhibition was 1.62%.
On to `Cc1noc(C)c1CCC(=O)O`, for which the inhibition was 1.72%.
`C[N+]1(CCNC(=O)/C=N/O)CCCCC1`: the inhibition was 4.51%.
With `CCOC(=O)CSc1nc(C)cc2c1C(=O)OC2`, the inhibition is -3.48%.
Regarding `CCCCNC(=O)CCNC(=O)c1ccc(C(C)(C)C)cc1`, the inhibition was -0.2%.
The result for `COc1cc2nc(N3CCN(C(=O)[C@@H]4CCCO4)CC3)nc(N)c2cc1OC` reads 95.4% (active); that for `COc1ccc(C2CC(c3cccs3)Nc3nnnn32)cc1` (centres undefined), 2.13%.
For `COc1ccc(C2CC(c3cccs3)=NN2c2ccccc2)cc1` (centres undefined), the inhibition was 74% (active).
For `Cc1ccc(N(CC(=O)NC2CCCCC2)C(=O)CCCC(=O)Nc2ccccn2)c(C)c1` the value was 3.51%.
The result for `CCCCCn1c(=O)c(C(=O)OCC)c(Cl)c2ccccc21` reads 1.96%; that for `C=CCNC(=O)c1ccc2c3n(nc2c1)-c1ccc(C)cc1CO3`, 46.8% (active); that for `CN1OC[C@@H]2CN(C(=O)C(C)(C)C)[C@H](c3ccc(-n4ccnc4)cc3)C[C@@H]21`, 3.11%.
The result for `CSc1nnc(-c2ccc(C(F)(F)F)cn2)o1` reads 7.82%; that for `CCOC(=O)c1cnc(COc2ccccc2Cl)[nH]c1=O`, 3.61%.
For the compound `CCOc1ccccc1C(=O)NC1CC2CCCC(C1)N2Cc1ccccc1` (centres undefined), the inhibition is -3.49%.
For the compound `COCC(C)OC(=O)c1c(N)n(CCCN2CCOCC2)c2nc3ccccc3nc12` (centres undefined), the inhibition is 104% (active).
Regarding `CCOC(=O)COc1nc(C)cc(C(F)(F)F)c1C#N`, the inhibition is 75.7% (active).
Regarding `N#CC1(NC(=O)COc2ccc3oc4ccccc4c3c2)CCCCC1`, the inhibition is -0.49%.
As for `Cc1ccccc1C(=O)NCCN=C1NS(=O)(=O)c2ccccc21`, the inhibition is 0.52%.
Regarding `O=C(CSc1nnc(-c2ccccc2O)o1)NC1CCCCC1`, the inhibition is 0.67%.
With `C=CCn1c(C(C)NC(=O)CC)nc2ccccc21` (centres undefined), the inhibition was 3.68%.
The result for `CC(=O)Nc1cc2ccc(OC(C)=O)cc2oc1=O` reads 179% (active); that for `CC(C)CNC(=O)/C=C/C(=O)O`, 10.5%.
For `CC(=O)N1N=C(c2ccccc2)OC1c1cccnc1` (centres undefined) the value was -0.2%; for `COc1ccc(-c2nc3cnccn3c2NC2CCCCC2)cc1-c1cccc(Cl)c1`, 24.3%.
For `CCOC(=O)N1CCN(Cc2nc3cc(NC(=O)CC)ccc3n2CC)CC1` the value was 0.91%.
Turning to `COC(=O)c1sc(N)c(C(=O)OC)c1COC(=O)CNS(=O)(=O)c1ccc(C)cc1`, the inhibition was 1.77%.
As for `COc1ccc(C)cc1N(CC(=O)N1CCCC1)S(=O)(=O)c1ccccc1`, the inhibition was -1.91%.
For `Cc1cc(=O)oc2c3c(cc(OCC(=O)NCC(O)c4ccccc4)c12)OC(C)(C)CC3` (centres undefined) the value was 49.2% (active); for `CSCCC(Nc1ccc(S(=O)(=O)N2CCOCC2)cc1[N+](=O)[O-])C(=O)OCC(=O)N(C(C)C)C(C)C` (centres undefined), -2.32%; for `O=C1N=C(N2CCOCC2)CS1`, -1.54%.
For `CCCn1c(=O)c(C(=O)Nc2cc(C)ccn2)c(O)c2ccccc21` the value was 1.3%; for `c1cnc(N2CCN(c3ccc4ccccc4n3)CC2)nc1`, 2.95%; for `O=C(CN(C(=O)c1nsc(Cl)c1Cl)c1cccc(F)c1)NC1CCCC1`, 0.07%.
On to `Cc1cc(OCC(=O)NCC(O)c2ccccc2)c2c(C)c(C)c(=O)oc2c1` (centres undefined), for which the inhibition was 66.1% (active).
As to `NC(=O)CC[C@@H]1NC(=O)[C@@H]2CCCN2C(=O)c2cc([N+](=O)[O-])cc(F)c2NCCC[C@@H](C(N)=O)NC1=O`, the inhibition was -3.88%.
For `CC(=O)NC1=NC(=O)CS1` the value was 3.59%.
`O=C(CCCN1C(=O)c2cccc3cccc(c23)C1=O)N1CCN(Cc2ccc3c(c2)OCO3)CC1`: the inhibition was 10.2%.
The result for `CCc1ccc(OCC(O)CN2CCN(CCO)CC2)cc1` (centres undefined) reads -0.21%; that for `COc1ccc(S(=O)(=O)N(C)C[C@H]2Oc3c(NC(=O)Nc4ccc5c(c4)OCO5)cccc3C(=O)N([C@H](C)CO)C[C@@H]2C)cc1`, 112% (active).
For `CCc1nc2c(OCC(=O)C(C)(C)C)cccn2c1N(C)C(=O)c1ccccc1F` the value was -0.18%; for `COc1ccc2cc(CCl)c(Cl)nc2c1`, 0.58%; for `CC1CCN(S(=O)(=O)c2ccc3c(ccn3CC(=O)O)c2)CC1`, -0.33%.
Consider `CCOC(=O)c1c(-c2ccccc2)oc2ccc(OC(=O)N(C)C)cc12`, for which the inhibition is 38.7% (active).
For `Cc1cc(Cl)ccc1OCCCC(=O)NCc1ccccn1` the value was 1.44%; for `CC(=O)C(C)n1cnc2scc(-c3ccc(C)cc3)c2c1=O` (centres undefined), -0.72%; for `Cc1ccc(Cn2c(C)c3cnn(CC(=O)NCCN4CCOCC4)c(=O)c3c2C)cc1`, -0.73%.
For `CC(=O)N1CCN(C(=O)c2cc(-c3ccc(Cl)s3)nc3ccccc23)CC1` the value was 83.4% (active); for `CCN(CC)S(=O)(=O)c1ccc(NC(=O)c2cccnc2Cl)c(NC(=O)c2cccnc2Cl)c1`, -0.1%; for `OC(c1nnc(-c2ccccc2)o1)c1cccs1` (centres undefined), -4.15%.
Turning to `CC[C@@H]1Cc2cc(O)ccc2C2=C1c1ccc(O)cc1C[C@H]2CC`, the inhibition is 89.3% (active).
The result for `Cc1cccc(-c2nc3ccc(C(=O)NCCN4CCN(C)CC4)cc3nc2-c2cccc(C)c2)c1` reads 25.3%.
For `CC(C)(C)NC(=O)COc1ccc(CNc2ccc3[nH]c(=O)[nH]c3c2)cc1` the value was 64.6% (active).
For `O=C(NC1CCCC1)C(c1ccccn1)N(C(=O)c1csnn1)C1CCCC1` (centres undefined) the value was 2.16%; for `O=C(Nc1ccccc1)c1ccccc1NC(=O)C(F)(F)F`, -0.1%; for `CCSc1nnc(-c2cc3c(s2)-c2ccccc2CC3)o1`, 61.2% (active).
As to `O=C(Cn1nnc(-c2ccccc2)n1)NC(=O)NC1CCCC1`, the inhibition was 0.56%.
In the case of `CN(C)c1cc(-c2ccc(F)cc2)oc(=O)c1Cl`, the inhibition was -2.58%.
On to `O=C(Nc1nnc(C2CC2)s1)c1ccccn1`, for which the inhibition was 2.11%.
With `COc1cc(CN2CCCN(C)CC2)c([N+](=O)[O-])cc1OC`, the inhibition is 2.5%.
For `COc1cc(C(=O)NC2CCN(C)CC2)ccc1Nc1ncc2c(n1)N(C1CCC(O)CC1)CCC(=O)N2C` (centres undefined) the value was 1.68%; for `COc1cc(OC)cc(C(=O)Nc2ccc(-c3nc4ccccc4o3)c(O)c2)c1`, 38% (active); for `Cc1cc(C(=O)OCC(=O)Nc2nccs2)c2ccccc2n1`, -2.68%.
With `COCCN(C(=O)CC1CCCCC1)c1c(N)n(CC(C)C)c(=O)[nH]c1=O`, the inhibition is 2.06%.
For `Cc1ccc2nc(-c3ccco3)c(Cc3cccc(Cl)c3)n2c1` the value was 30.3% (active); for `C=CCn1c(-c2ccc(Cl)cc2)ccc(C#N)c1=O`, 1.41%; for `COc1ccccc1N1CCN(CC(=O)NCCc2ccc(S(N)(=O)=O)cc2)CC1`, 0.12%.
The result for `C[C@H](O)[C@@H]1C(=O)N2CCc3ccc(N4CCOCC4)cc3[C@@H]2C[C@@H]1N(C)C(=O)C(C)(C)C` reads 7.29%; that for `O=C(NCCc1ccccc1)c1c[nH]c2ccc(F)cc2c1=O`, -1.25%; that for `CC(C)C1Nc2c(C(=O)O)cccc2C(Nc2ccccc2C(=O)O)C1(C)C` (centres undefined), 107% (active).
Turning to `COc1ccc(NC(=S)NCC2CCN(c3ccc(OC)cc3)C2)cc1` (centres undefined), the inhibition is -3.11%.
Turning to `CNC(=O)C[C@H]1C(=O)N(Cc2ccccc2)C[C@@H]1CSC`, the inhibition was 3.42%.
Take `CC(NC(=O)COc1ccc(-c2ccccc2)cc1)C1CCCO1` (centres undefined): the inhibition was 0.11%.
For `N#Cc1cccc(OC(=O)c2ccc3c(=O)n4c(nc3c2)CCC4)c1`, the inhibition is 1.39%.
The result for `CCOC(=O)c1sc(/N=C/Nc2nc(C)c(C(=O)OCC)s2)nc1C` reads 2.19%; that for `CC1(Cc2cccc(C#N)c2)C(=O)Nc2ccc(-c3cccc(C(F)(F)F)c3)cc21` (centres undefined), -1.35%; that for `N#Cc1ccc(C(c2ccc(C#N)cc2)n2cncn2)cc1`, 2.3%.
Turning to `COC(=O)c1ccc([C@@H](O)[C@H](C)C(=O)CC(=O)OC(C)(C)C)cc1`, the inhibition is 0.55%.
In the case of `Cc1ccc(NC(=O)C2(N3CCC3=O)CCCCC2)cc1`, the inhibition is -1.03%.
`C/C(=C\c1ccco1)CN1CCC(N2CCC(C(=O)N3CCOCC3)CC2)CC1`: the inhibition was -2.26%.
For `O=C(NCc1cccnc1)Nc1cccc(NC(=O)NCc2cccnc2)c1F` the value was 2.23%; for `Fc1ccccc1CNC(=S)Nc1ccc(Cl)cc1`, 0.3%; for `CC(=O)NC(CC(=O)Nc1nccs1)c1ccccc1` (centres undefined), 6.36%.
For `Cc1nc2ccc(C(=O)N3CCSCC3)cc2s1`, the inhibition was -8.83%.
The result for `CC(C)(C)C(=O)CSc1ccc(S(=O)(=O)N2CCCC2)cn1` reads 1.92%; that for `O=C(CCC(=O)N/N=C/c1ccc(Br)o1)N/N=C/c1ccc(Br)o1`, 31.8% (active).
With `CSCC[C@H](NC(=O)N1CCn2c1nc1ccccc12)C(=O)NC1CCCCC1`, the inhibition is -1.03%.
